Screening results (PubChem BioAssay)
Sampled rows, rich in hits. Any-hit rate of the full collection: about 8%.
FMDV inh: High Throughput Screening for Foot and Mouth Disease Virus Antivirals. Potency, µM (highest dose often 57.9 µM), inactives show at the top dose activity change, negative = inhibition, hits mostly inhibitors. AID 1159524, 2015. 410,000 compounds, 1.2% hits. FMDV antiviral cell-based qHTS; calls by dose curve; tested in HEK293T cells; further: read-out not given here; potency means the concentration at half of the fitted maximal effect; on the % scale 0 is the no-effect control and ±100 the full control effect; nearly all actives have a fitted effect of over 45% in size
HCV inh: qHTS Assay for Inhibitors of Hepatitis C Virus (HCV) | Potency, µM (series often up to 41.8 µM), for inactives: top-dose activity change, negative = inhibition, hits mostly inhibitors | AID 651820, 2012 | 340,000 compounds, 3.4% hits | Huh7.5.1 HCVcc-Cre infection, luciferase reporter, 44 h; active means well fitted inhibition curve with a large enough effect; inconclusive means small, poorly fitted or top-dose-only effect, or another doubt; inactive means no such curve, though single readings can be large or run the other way; further: potency means the concentration at half of the fitted maximal effect; on the % scale 0 is the no-effect control and ±100 the full control effect
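Infectious HCVcc-Cre (~0.5 moi) was added to cells just after compound, with cells seeded 4 h earlier at 1,000 per well. Luciferase activity after 44 h culture reported infection; substrate was incubated 15 min at room temperature before reading.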
HCMV inh: qHTS Assay for inhibitors of the human cytomegalovirus (HCMV); 410,000 compounds, 4.5% hits; HFF cells, HCMV-luciferase reporter, 72 h; active compounds read low; activity change, negative = inhibition, % at 57.5 µM; in the data active means activity change below about -60%; inconclusive means no clear call, values can overlap the other calls; inactive means above about -39%; further: on the % scale 0 is the no-effect control and ±100 the full control effect
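Two compound doses tested in HFFs infected with HCMV-luciferase, MOI 1 PFU/cell, 72 h at 37C. Lysate luminescence read with OneGlo; data normalized against buffer-only and 10uM Salinomycin inhibitor controls.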
Lassa entry inh: qHTS for Inhibitors of binding or entry into cells for Lassa Virus; Lassa virus pseudotype entry inhibition, cell reporter; 300,000 compounds, 1.2% hits; Potency, µM (top dose mostly 37.9 µM), for the others: at the highest dose activity change, negative = inhibition, actives largely listed as inhibitors; AID 540256, 2011; calls by dose curve; tested in HEK293 cells; further: potency means the concentration at half of the fitted maximal effect; on the % scale 0 is the no-effect control and ±100 the full control effect; nearly all actives have a fitted effect of over 50% in size
SARS PLpro yeast: qHTS of Yeast-based Assay for SARS-CoV PLP | S. cerevisiae expressing SARS-CoV PLpro, growth rescue | Potency, µM (top dose mostly 32.9 µM), inactives show at the highest dose activity, positive = growth rescue, actives largely listed as activators | 330,000 compounds, 0.19% hits; calls by dose curve; further: potency means the concentration at half of the fitted maximal effect; 0% is about no effect; nearly all actives have a fitted effect of over 55% in size
MARV entry inh: qHTS for inhibitors of binding or entry into cells for Marburg Virus; Marburg virus pseudotyped entry inhibition, cell reporter; Potency, µM (series often up to 37.8 µM), inactives show at the highest dose activity change, negative = inhibition, usual class: inhibitors; 300,000 compounds, 1.8% hits; AID 540276, 2011; calls by dose curve; tested in HEK293 cells; further: potency means the concentration at half of the fitted maximal effect; on the % scale 0 is the no-effect control and ±100 the full control effect
* hit, by the source's call; u = inconclusive; x = no result given; + = active, no number; [ ] = dose if it differs, or a comment.

SMILES | FMDV inh | HCV inh | HCMV inh | Lassa entry inh | SARS PLpro yeast | MARV entry inh
O=C(C[n+]1ccn(CCCNP2(=O)C=C(c3ccccc3)OC(c3ccccc3)=C2)c1)c1ccccc1 | -0.5% | -5.0% | u | x | 0.7% | x
O=c1[nH]c2ccccc2n1C1CCN(C(CCc2ccccc2)c2nnnn2-c2ccc3c(c2)OCCO3)CC1 (stereo not drawn) | 25.1µM* | x | -104.1* | x | x | x
O=C(O)c1cc(Nc2cc(Cl)c3nonc3c2[N+](=O)[O-])ccc1O | -19.4% | -5.0% | 30.9 | x | 2.7% | x
O=C(NC(=S)Nc1cc(Cl)ccc1O)c1cccc(Br)c1 | 43.2% | 11.2µM* | u | x | -0.1% | x
CC(C)c1c(C(=O)NCc2ccccn2)cnn1-c1nccc(-c2ccccc2F)n1 | -7.0% | x | x | x | x | x
OCCN(CCO)c1ccc(C(c2ccccc2Cl)c2ccc(N(CCO)CCO)cc2Cl)c(Cl)c1 | 39.8µM* | u | x | 11.2µM* | 16.1% | -27.1%
CCCc1cc(=O)[nH]c2nnc(SCC)n12 | -5.0% | x | 38.1 | 6.1%[46.1 µM] | x | x
CCNc1nc2c(c(=O)n(C)c(=O)n2C)n1Cc1ccc(Cl)cc1 | 0.0% | 3.55µM* | -65.6* | x | 3.2% | x
O=C(Sc1cccc2cccnc12)c1ccc(F)cc1 | x | x | -100.1* | x | -1.3% | x
Oc1ccc(-c2csc(-c3cccnc3)n2)cc1O | 25.9% | -17.3% | 94.5 | u | -2.2% | u
C[C@@H]1CC2C3CCC4=CC(=O)C=C[C@]4(C)[C@@]3(F)[C@@H](O)C[C@]2(C)[C@@]1(O)C(=O)CO (stereo partly drawn) | x | x | x | x | x | -4.8%
C(=C\c1ccccc1)/CN1CCN(C(CCc2ccccc2)c2nnnn2-c2ccc3c(c2)OCCO3)CC1 (stereo not drawn) | -9.4% | x | -9.2 | x | x | x
Cn1c(C(=O)N2CCCC(C(=O)NCCCSC3CCCCC3)C2)cc2sccc21 (stereo not drawn) | u | u | -61.1* | 12.6µM* | -14.2% | u
CCn1c2ccccc2c2cc(/C=N/n3c(-c4cc(C)[nH]n4)n[nH]c3=S)ccc21 | 0.0% | u | 10.1 | u | 0.1% | 5.01µM*
Cn1c(NCc2ccco2)nc2c1c(=O)n(Cc1ccc(Cl)c(Cl)c1)c(=O)n2C | 31.6µM* | 15.0% | 19.3 | -23.1% | -6.3% | -23.7%[46.1 µM]
C=CCn1c(SCc2csc(C)n2)nc2sc3c(c2c1=O)CCCCC3 | -28.8% | -21.2% | 6.3 | u | -11.7% | -19.7%
O=C(CN1CCN(S(=O)(=O)c2ccc(Br)cc2)CC1)N/N=C/c1ccc(Cl)c([N+](=O)[O-])c1 | -15.4% | 11.2µM* | -24.8 | u | 12.0% | 14.6µM*
COc1cc(OC)c2nc(-c3cc4c(c(OC)c3)OCCN(C(=O)C(C)c3n[nH]c(=O)c5ccccc35)C4)cc(C)c2c1 (stereo not drawn) | -9.0% | x | x | x | x | x
C=C1N(S(=O)(=O)C(F)(F)F)CCC12CN(C)c1ccccc12 (stereo not drawn) | x | x | 3.5 | x | x | x
C=CCN(c1ccccc1OC)S(=O)(=O)c1cccc(C(=O)NCc2cccs2)c1 | -19.8% | 4.47µM* | -63.1* | u | 1.1% | u
O=C(CCCn1c(=O)c2ccccc2n(Cc2cccc(Cl)c2)c1=O)NCCc1ccc(Cl)cc1 | -19.3% | x | -8.1 | u | x | u
COc1ccc(C(c2nnnn2-c2ccc3c(c2)OCCO3)N2CCC(n3c(=O)[nH]c4ccccc43)CC2)cc1 (stereo not drawn) | -9.3% | x | u | x | x | x
Cc1c(CC(=O)NCCc2ccccc2F)c(=O)oc2c(C)c3occ(C(C)(C)C)c3cc12 | -20.5% | x | -78.3* | -2.5%[46.1 µM] | x | 15.9%[46.1 µM]
COc1cc(OC)c2nc(C)c3c(c2c1)N(c1ccc(O)cc1)CC3 | u | u | -102.8* | u | 1.6% | u
O=C(/C=C/c1ccc(O)cc1)c1ccccc1O | -31.5% | x | x | x | x | x
SMILES | FMDV inh | HCV inh | HCMV inh | Lassa entry inh | SARS PLpro yeast | MARV entry inh
COc1ccc(C(=O)N(Cc2cc(OC)c(OC)c(OC)c2)C2CCS(=O)(=O)C2)cc1Cl (stereo not drawn) | -5.7% | x | 15.0 | 2.6%[46.1 µM] | x | -9.7%[46.1 µM]
COc1cc2c(cc1OC)CN(Cc1ccc(C)s1)CC2 | -5.2% | 11.3% | -95.1* | -6.0% | -3.5% | -17.4%
O=C(CN1C(=O)C2(SCC(=O)N2c2cccc(F)c2)c2ccccc21)NCCc1ccccc1 (stereo not drawn) | 1.4% | x | -107.1* | 1.5%[46.1 µM] | x | x
Cc1cc(C)c2nc(/N=C(\N)NC(=O)c3ccccc3)nc(C)c2c1 | -6.1% | -6.8% | 27.3 | 13.5% | -0.7% | u
S=C(Nc1ccccc1)N1CCCCC1 | 25.4% | -8.7% | -3.6 | 19.4% | 5.7% | 6.4%
CCN(CC)c1ccc(C(=C2C=CC(=[N+](CC)CC)C=C2)c2ccc(N(CC)CC)cc2)cc1 | 8.91µM* | 1.78µM* | -105.1* | x | x | x
C=C(C)C(O)CC/C(C)=C/Cc1c(O)ccc(C(=O)/C=C/c2ccc(O)cc2)c1O (stereo not drawn) | u | u | -67.5* | x | -26.7% | x
CCN1CCN(CCCN(Cc2ccco2)C(=S)Nc2ccc(C)c(Cl)c2)CC1 | -3.5% | 8.91µM* | 68.6 | u | 4.4% | u
S=c1nc(-c2ccccc2)oc2c1CCCC2 | 21.5% | 9.3% | 73.5 | u | -1.4% | -0.1%
COC(=O)C1=C(c2ccc(OC(F)(F)F)cc2)C[C@@H]2CC[C@H]1N2C(=O)NCc1cccc2ccccc12 | 12.6µM* | 10µM* | -12.1 | x | 0.5% | x
COc1ccc(N2CCN(c3cc(C)c4ccc(O)cc4n3)CC2)cc1 | -23.0% | 2.7% | 4.7 | x | 7.0% | x
COc1ccc(SCC2CN(C)CCC2c2ccc(F)cc2)cc1 (stereo not drawn) | 14.3% | 11.2µM* | -10.0 | x | x | x
COc1ccc(CCNC(=O)c2ccc(Cl)c(S(=O)(=O)N3CCCC3)c2)cc1 | u | 11.2µM* | -73.6* | x | 1.9% | x
Cc1cc(NC(=O)COC(=O)c2cc([N+](=O)[O-])ccc2N2CCOCC2)ccc1Br | 31.6µM* | 7.08µM* | -37.4 | u | -13.9% | u
COCCN1C(=O)NC(c2cccc(F)c2)C(C(=O)OC)=C1C (stereo not drawn) | x | x | x | x | x | 1.2%[14.2 µM]
Cc1ccc(C(=O)NCCC2=CCCCC2)cc1S(=O)(=O)N1CCCCC1 | -0.6% | u | -32.2 | 7.94µM* | -5.1% | u
Oc1ccc(-c2csc(Nc3ncccn3)n2)cc1O | -74.7% | 11.2µM* | 110.9 | u | 0.2% | u
CCn1ncc(C2=NOC(C(=O)Nc3cnn(C45CC6CC(CC(C6)C4)C5)c3)C2)c1C (stereo not drawn) | u | -22.7% | -82.8* | u | 5.6% | -24.9%
